MBD2 DNA inh: MBD2-methylated oligo binding inhibition | Q9UBB5 | TR-FRET, MBD2 binding to methylated oligonucleotide | inhibition, % at 4.4 µM | hit rate 0.31% among 370,000 | AID 686964; in the data active means inhibition above about 13%
Target sequence (Q9UBB5 whole entry, looked up): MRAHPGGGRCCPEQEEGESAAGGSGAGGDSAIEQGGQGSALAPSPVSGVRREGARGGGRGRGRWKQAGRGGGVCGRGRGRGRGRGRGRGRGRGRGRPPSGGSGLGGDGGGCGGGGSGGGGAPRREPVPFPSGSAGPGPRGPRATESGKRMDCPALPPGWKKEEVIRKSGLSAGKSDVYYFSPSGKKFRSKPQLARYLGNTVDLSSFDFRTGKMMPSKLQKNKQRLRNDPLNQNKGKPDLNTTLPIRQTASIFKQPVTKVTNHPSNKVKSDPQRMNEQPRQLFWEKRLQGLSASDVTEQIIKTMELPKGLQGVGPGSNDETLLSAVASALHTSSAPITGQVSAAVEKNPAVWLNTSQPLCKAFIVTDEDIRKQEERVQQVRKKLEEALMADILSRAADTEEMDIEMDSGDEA
PRMT1 inh: blocks human protein arginine methyltransferase 1; inhibition, % at 2.79 µM; hit rate 1.3% among 370,000; recombinant PRMT1, activity-based probe fluorescence polarization;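 active means inhibition above about 21% made by adding two undisclosed values, limit read from the data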
UHRF1 MBD2 ctr: UHRF1 methyl-DNA binding inhibition; Q96T88; UHRF1 binding to methylated oligo, TR-FRET; inhibition, % at 4.4 µM; hit rate 0.75% among 370,000; in the data active means inhibition above about 21%;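 further: UHRF1 SRA domain binding a hemimethylated CpG hairpin DNA probe; 0% = median of test compound wells and 100% = reference inhibitor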
LEDGF integ inh: blocks HIV-1 LEDGF/p75-dependent DNA integration. hit rate 0.64% among 370,000. AID 743269. inhibition, % at 3.7 µM. TR-FRET IN-LEDGF/p75 DNA integration, Eu/Cy5;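 active means inhibition above the screen-wide mean plus 3 SD, cut at about 13% in these data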;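 further: signal is the Cy5 over europium emission ratio at 671 and 618 nm; 0% = plate median of compound wells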
PRMT1 confirm: PRMT1 (human) inhibition, FP confirmation | shares compounds with PRMT1 inh | recombinant His-PRMT1, activity-based probe fluorescence polarization | inhibition, % at 2.79 µM | hit rate 42% among 3,300;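 active means mean inhibition across replicates above the hit cutoff derived for the earlier primary screen, cut at about 22% in these data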
* = called active by the depositor. In the library only some 2.5% were active in any assay of this set; here they are far more common.

`O=[n+]1c2c(n([O-])c3cc(F)c(N4CCCC4)cc31)CCCC2` gave MBD2 DNA inh -31.0, PRMT1 inh 45.7*, UHRF1 MBD2 ctr -28.5, LEDGF integ inh 3.1 and PRMT1 confirm 47.8*.
Screening O=C(Nc1nccs1)C1(C(=O)C2CC2)CC(c2ccccn2)=NO1 (stereo not given) returned MBD2 DNA inh 0.5, PRMT1 inh 2.5, UHRF1 MBD2 ctr -1.2 and LEDGF integ inh -0.8.
Screening CCOC(=O)c1c(NC(=O)c2ccc(S(=O)(=O)N3CCOCC3)cc2)sc2c1CC(C)(C)NC2(C)C returned MBD2 DNA inh -1.6, PRMT1 inh 2.7, UHRF1 MBD2 ctr -0.3 and LEDGF integ inh 0.1.
For CCOC(=O)C1=CCN(S(=O)(=O)c2ccccc2Cl)C1c1cccc(C)c1 (stereo not given) the results were MBD2 DNA inh 0.8, PRMT1 inh -1.1, UHRF1 MBD2 ctr 14.0 and LEDGF integ inh -1.6.
Screening O=C1CC(NCc2ccc3c(c2)OCO3)C(=O)N1CCc1ccccc1 (stereo not given) returned MBD2 DNA inh 1.4, PRMT1 inh 44.2*, UHRF1 MBD2 ctr -0.1, LEDGF integ inh -1.4 and PRMT1 confirm 14.8.
Screening COc1ccc(NC(=O)NS(=O)(=O)c2ccc(C)cc2)cn1 returned MBD2 DNA inh -7.1, PRMT1 inh 104.5*, UHRF1 MBD2 ctr -3.7, LEDGF integ inh 0.3 and PRMT1 confirm 9.8.
For Cc1ccc(C)c(N2CCN(c3nc4ccccc4c(=O)n3Cc3ccccc3)CC2)c1 the results were MBD2 DNA inh -5.3, PRMT1 inh -0.7, UHRF1 MBD2 ctr -1.1 and LEDGF integ inh 3.8.
`O=C(CSc1nnc(C2CC2)n1C1CC1)c1ccccc1F` gave MBD2 DNA inh -1.7, PRMT1 inh 2.2, UHRF1 MBD2 ctr 0.5 and LEDGF integ inh 0.7.
For O=C(NCc1cc(Cl)cc(Cl)c1)c1ccc2nc([C@@H]3O[C@H](CO)[C@H](O)[C@H](O)[C@H]3O)[nH]c2c1 the results were MBD2 DNA inh -1.5, PRMT1 inh -0.4, UHRF1 MBD2 ctr 2.7 and LEDGF integ inh -3.1.
`CC(=O)NC1C(=O)N=C(SCC(=O)NCc2ccccc2)NC1=O` (stereo not given) gave MBD2 DNA inh -1.9, PRMT1 inh 40.0*, UHRF1 MBD2 ctr 2.2, LEDGF integ inh 0.5 and PRMT1 confirm 7.6.
Oc1ccc(Br)cc1-c1cc(-c2ccccc2F)[nH]n1 was read as MBD2 DNA inh 0.1, PRMT1 inh 1.3, UHRF1 MBD2 ctr -2.4 and LEDGF integ inh -3.5.
Screening N#Cc1ccc(C(S(=O)(=O)Cc2ccccc2)S(=O)(=O)Cc2ccccc2)cc1 returned MBD2 DNA inh -0.3, PRMT1 inh -3.8, UHRF1 MBD2 ctr -3.0 and LEDGF integ inh -1.5.
Cc1ccc(CN(C)C(=O)c2ccc3c(c2)NC(=O)CS3)o1 was read as MBD2 DNA inh -2.7, PRMT1 inh 39.8*, UHRF1 MBD2 ctr 0.5, LEDGF integ inh 5.8 and PRMT1 confirm 4.8.
Screening CCOC(=O)C1=C(Nc2ccccc2)CSC1 returned MBD2 DNA inh -4.3, PRMT1 inh -1.6, UHRF1 MBD2 ctr -0.4 and LEDGF integ inh -3.0.
CC1=C(O)C(=O)C(c2c(C)cc(C)c(Br)c2C)=C(O)C1=O was read as MBD2 DNA inh -5.0, PRMT1 inh 25.0*, UHRF1 MBD2 ctr -0.4, LEDGF integ inh -1.5 and PRMT1 confirm 23.5*.
O=C1CCC(C(=O)N(CCO)Cc2ccccc2)CN1CCc1cccc(F)c1 (stereo not given) was read as MBD2 DNA inh 6.8, PRMT1 inh 0.5, UHRF1 MBD2 ctr 13.7 and LEDGF integ inh 2.1.
For O=S1(=O)CC=C(CSC(=S)NC2CCS(=O)(=O)C2)C1 (stereo not given) the results were MBD2 DNA inh 0.8, PRMT1 inh 26.4*, UHRF1 MBD2 ctr 2.8, LEDGF integ inh 1.5 and PRMT1 confirm 91.2*.
Screening Cc1cc(C)c(C)c(S(=O)(=O)N2C(=S)NC(=O)C2C(C)C)c1C (stereo not given) returned MBD2 DNA inh 1.4, PRMT1 inh 28.5*, UHRF1 MBD2 ctr -0.8, LEDGF integ inh 2.3 and PRMT1 confirm 6.5.
`CCCn1c(SCC(=O)N2CC(=O)Nc3ccccc32)nc2ccccc21` gave MBD2 DNA inh -0.6, PRMT1 inh 37.2*, UHRF1 MBD2 ctr 8.3, LEDGF integ inh -2.4 and PRMT1 confirm 24.1*.
CCOC(=O)N1CCN(c2cc(NCCO)c([N+](=O)[O-])c3nonc23)CC1 was read as MBD2 DNA inh -8.5, PRMT1 inh -3.0, UHRF1 MBD2 ctr -9.2 and LEDGF integ inh 2.1.
C/C(=N\N1C(=O)CSC1=S)c1ccc(Br)cc1 was read as MBD2 DNA inh 3.7, PRMT1 inh 31.4*, UHRF1 MBD2 ctr -1.5, LEDGF integ inh -2.6 and PRMT1 confirm 31.6*.
For Cc1ccc(CN(C)C(=O)c2cc(S(=O)(=O)N3CCOCC3)ccc2F)o1 the results were MBD2 DNA inh -2.3, PRMT1 inh 0.3, UHRF1 MBD2 ctr -0.8 and LEDGF integ inh -2.7.
CCCOc1ccc(N2C(=O)CC(NCCc3ccc(S(N)(=O)=O)cc3)C2=O)cc1 (stereo not given) was read as MBD2 DNA inh 2.1, PRMT1 inh 50.9*, UHRF1 MBD2 ctr 0.0, LEDGF integ inh -1.2 and PRMT1 confirm -2.4.
Screening CCOC(=O)[C@]12CCC=C1N(Cc1ccc(Cl)cc1Cl)C(=O)[C@H](CC(=O)NCc1ccc(C)o1)C2 returned MBD2 DNA inh 8.8, PRMT1 inh 35.2*, UHRF1 MBD2 ctr 5.3, LEDGF integ inh -2.6 and PRMT1 confirm -3.1.
CC1=C(C(=O)Nc2ccccc2)C2(CCCCC2)C(C#N)=C(S)N1 was read as MBD2 DNA inh 0.7, PRMT1 inh 25.6*, UHRF1 MBD2 ctr -3.9, LEDGF integ inh 3.8 and PRMT1 confirm 24.9*.
`O=C(O)CN1C(=O)C2C3CCC(C3)C2C1=O` (stereo not given) gave MBD2 DNA inh -1.1, PRMT1 inh -3.0, UHRF1 MBD2 ctr 1.9 and LEDGF integ inh 4.6.
Screening CCN(C(=O)COc1cccc2cccnc12)C1CCS(=O)(=O)C1 (stereo not given) returned MBD2 DNA inh -2.2, PRMT1 inh 32.8*, UHRF1 MBD2 ctr 0.3, LEDGF integ inh -5.7 and PRMT1 confirm 4.2.
`Cc1ccc(Nc2n[nH]c(=S)s2)c(C)c1` gave MBD2 DNA inh -0.5, PRMT1 inh 35.4*, UHRF1 MBD2 ctr -0.9, LEDGF integ inh -7.2 and PRMT1 confirm 35.8*.
Cn1ccnc1C(=O)c1ccc(Cl)c(S(=O)(=O)N2CCOCC2)c1 was read as MBD2 DNA inh -1.0, PRMT1 inh 9.0, UHRF1 MBD2 ctr 0.7 and LEDGF integ inh -4.4.
For C=CCNc1nnc(SC2CC(=O)N(c3ccc(OCCC)cc3)C2=O)s1 (stereo not given) the results were MBD2 DNA inh -0.4, PRMT1 inh 67.2*, UHRF1 MBD2 ctr 0.7, LEDGF integ inh -1.5 and PRMT1 confirm 66.2*.
For Cc1nn(C)cc1/C=N/NC(=S)Nc1ccccc1 the results were MBD2 DNA inh 1.0, PRMT1 inh 39.1*, UHRF1 MBD2 ctr -4.0, LEDGF integ inh -0.8 and PRMT1 confirm 4.3.
For CCc1c(O)nc(SCC(=O)Nc2nc3ccccc3s2)n(C2CCCCC2)c1=O the results were MBD2 DNA inh -0.1, PRMT1 inh 45.3*, UHRF1 MBD2 ctr -0.8, LEDGF integ inh -3.7 and PRMT1 confirm 49.8*.

Compound activity as filed in PubChem.
